The panel holds about 83,000 compounds, 20% with a hit somewhere; the sample as a whole holds those more often.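 48-hour exposure, single concentration, 96-well plates; percent growth endpoint where 0 means no net growth. Active: below 10.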 Active and inactive are the calls of the source.

In the first assay the test system is SK-MEL-5 melanoma. Kind of assay: NCI-60 one-dose screen, 48 h (100 = growth as untreated, 0 = no growth, -100 = all killed). The conditions noted are these: 10 µM unless noted.
As to `CCN(CC)CCCN1C(=O)c2c(c(C)c3c(oc4cc(O)ccc43)c2C)C1=O`, the growth is -97.7% (active).
`Cn1ccc2c3c(ccc21)CC3=O`: the growth is 115% (inactive).
With `O=C1N[C@@H]2NC(=[N+]3CCOCC3)N[C@@H]2N1`, the growth is 101% (inactive).
Same read-out and setting: under `CCCCCOc1ccc(C(=O)/C(Br)=C/C(=O)O)cc1` stands 104% (inactive).
On to `O=C(/C=C/c1ccccc1)c1cccc(OCCCOc2cccc(C(=O)/C=C/c3ccccc3)c2)c1`, for which the growth is 100% (inactive).
The same measure, in the same setting: under `O=C(Cc1ccccc1)Nc1nc(O)c(/C=C2\C(=O)C=Cc3ccccc32)s1` stands 103% (inactive); under `Nc1c(C(=O)Nc2ccncc2)sc2nc3c(cc12)CCCCCC3`, 56.8% (inactive); under `COc1ccc(C(=O)Nc2cccc(C3CC(=O)c4c(cc(OC)c(OC)c4OC)O3)c2)cc1` (stereo not given), 9.7% (active).
Consider `O=C(c1cc2ccccc2o1)c1nn(-c2ccccc2)/c(=N/N=Cc2cn(-c3ccccc3)nc2-c2cc3ccccc3oc2=O)s1`, for which the growth was 102% (inactive).
With `CCCCCCCCCCCCCCCCCCOc1ccccc1CC(=O)NCC[N+]1(C)CCCC1`, the growth was 73% (inactive).
For the compound `O=C(CSc1nc(-c2ccccc2)[nH]c1S(=O)(=O)c1ccccc1)NC1CC1`, the growth is 35.6% (inactive).
As to `CC(C)N1CCN(Cc2ccc3c(NNC(=O)c4ccccc4)nc4cc(F)ccc4n23)CC1`, the growth is -8.08% (active).
For the compound `O=S(=O)(NCCCNc1nccc(-c2c(-c3ccc(F)c(O)c3)nc3occn23)n1)c1ccccc1`, the growth is 63% (inactive).
On the same count and under the same terms, under `COc1cc(-c2csc(NC(=O)c3cc(-n4cnc(C)c4)cc(C(F)(F)F)c3)n2)cc(OC)c1OC` stands 51% (inactive).
In the case of `COc1cc2c(c(OC)c1OC)CCC(c1cccc(C(=O)Nc3cccc(Br)c3)c1)O2` (stereo not given), the growth is 55.6% (inactive).
Still for that read-out and setting: under `Cc1nn(-c2ccccc2)c(Oc2ccccn2)c1-c1nc2ccccc2s1` stands 84.4% (inactive); under `CSc1nnc(-c2cnn3c2NC(c2ccccc2)C3)n1-c1ccc(C(F)(F)F)cc1` (stereo not given), 31.3% (inactive).
As to `Cc1ccc(-c2cc(-c3ccc(Cl)cc3)nc(NC(=O)c3cccnc3)n2)cc1`, the growth was 93.6% (inactive).
Regarding `CC1=C(C(=O)OC(C)C)C(c2ccc3c(c2)OCO3)NC(=S)N1` (stereo not given), the growth is 98.5% (inactive).
Turning to `CCOC(=O)c1c2c(n3ccc(C)cc13)C(=O)c1ccccc1C2=O`, the growth was 82.1% (inactive).
For `O=S(=O)(NCCNc1cc(-c2c(-c3cccc(O)c3)nc3sccn23)ccn1)c1ccc(C(F)(F)F)cc1`, the growth was -2.62% (active).
Regarding `Cc1nc2ncnc(Cl)c2[nH]1`, the growth was 104% (inactive).
`N#Cc1nn(-c2cc(=O)[nH]c3ccc(Cl)cc23)c(N)c1C#N`: the growth is 102% (inactive).
Still for that read-out and setting: under `C#COc1cccc(Nc2ncnc3ncc(NC(=O)CCl)cc23)c1` stands 47.1% [6.25 µM] (inactive); under `COC(=O)[C@]1(C)CCC[C@]2(C)[C@H]3C[C@H]4C(C(C)C)=C[C@]3(CC[C@H]21)[C@H]1[C@@H]4[C@@H](OCCC#N)CC[C@@H]1OCCC#N`, 26.2% (inactive).

In a further assay the test system is UACC-62 melanoma. Described as above. The settings on record: 10 µM unless noted.
Take `CC/C(=C(/c1ccc(Cl)cc1)c1ccc(OCCN2CCCC2)cc1)c1ccc(OC)cc1`: the growth is 96.3% (inactive).
Consider `Nc1ncnc2c1N=C(c1ccc(Cl)cc1)CC(c1ccc3c(c1)OCO3)N2` (stereo not given), for which the growth was 94.8% (inactive).
Regarding `N=C(N)c1ccc(-c2ccc(-c3ccc(F)cc3)o2)o1`, the growth was 57.5% (inactive).
As to `CCCCC(=O)c1ccco1`, the growth is 94.9% (inactive).
Same read-out and setting: under `C/C(=C(/c1ccc(Cl)cc1)c1ccc(OCCN2CCCC2)cc1)c1ccc(Cl)cc1` stands 93.9% (inactive); under `COC(=O)c1c2c(c[n+]([O-])c1C)C(=O)C(NCc1ccccc1)=CC2=O`, -78.5% (active).
With `Fc1ccc(-c2nn(-c3ccccc3)cc2-c2nc3ccccc3o2)cc1`, the growth is 74.9% (inactive).
With `COc1ccc2c3c([nH]c2c1)C(=O)c1nc(C)ccc1C3=O`, the growth is -29.3% (active).
With `CCN(C(=O)N1CCN(c2cc3c(cc2F)c(=O)c(C(=O)O)cn3C2CC2)CC1)c1nc(-c2ccc(Cl)cc2)cs1`, the growth is -26.7% (active).
Consider `CCCNC(=O)Oc1ccc(/C(=C(/C)Cc2ccc(OC)cc2)c2ccc(OCCCN(C)C)cc2)cc1`, for which the growth is 102% (inactive).
As to `CC(=O)OCc1nc(C#N)c(N(C)C)o1`, the growth was 89.3% (inactive).
For the compound `Cn1ccnc1C(=O)C(=O)Nc1ccc(CC(=O)Nc2ccccc2)cc1`, the growth is 95.5% (inactive).
Still for that read-out and setting: under `O=C(CN1C(=O)CCC1=O)Nc1ncc(Cc2ccc(F)cc2)s1` stands 92.1% (inactive); under `CNc1nc(S(=O)c2ccc(C#N)cc2)nc2ccccc12` (stereo not given), 81% (inactive); under `Cn1c(-c2ccc(Br)cc2)c(O)c(=O)c2c(F)cccc21`, 37.6% (inactive).
The same measure, in the same setting: under `CCN(CC)CCCN1C(=O)c2c(c(C)c3c(oc4cc(O)ccc43)c2C)C1=O` stands 95.2% (inactive); under `Cn1ccc2c3c(ccc21)CC3=O`, 99.1% (inactive); under `O=C1N[C@@H]2NC(=[N+]3CCOCC3)N[C@@H]2N1`, 90.1% (inactive).
As to `CCCCCOc1ccc(C(=O)/C(Br)=C/C(=O)O)cc1`, the growth was 90.9% (inactive).
For the compound `O=C(/C=C/c1ccccc1)c1cccc(OCCCOc2cccc(C(=O)/C=C/c3ccccc3)c2)c1`, the growth was 87.3% (inactive).
The same measure, in the same setting: under `O=C(Cc1ccccc1)Nc1nc(O)c(/C=C2\C(=O)C=Cc3ccccc32)s1` stands 94.6% (inactive); under `Nc1c(C(=O)Nc2ccncc2)sc2nc3c(cc12)CCCCCC3`, 89.6% (inactive); under `COc1ccc(C(=O)Nc2cccc(C3CC(=O)c4c(cc(OC)c(OC)c4OC)O3)c2)cc1` (stereo not given), 25.5% (inactive).
Consider `O=C(c1cc2ccccc2o1)c1nn(-c2ccccc2)/c(=N/N=Cc2cn(-c3ccccc3)nc2-c2cc3ccccc3oc2=O)s1`, for which the growth was 97.2% (inactive).
For `CCCCCCCCCCCCCCCCCCOc1ccccc1CC(=O)NCC[N+]1(C)CCCC1`, the growth was 43.2% (inactive).
Still for that read-out and setting: under `O=C(CSc1nc(-c2ccccc2)[nH]c1S(=O)(=O)c1ccccc1)NC1CC1` stands 94.6% (inactive); under `CC(C)N1CCN(Cc2ccc3c(NNC(=O)c4ccccc4)nc4cc(F)ccc4n23)CC1`, 7.2% (active); under `O=S(=O)(NCCCNc1nccc(-c2c(-c3ccc(F)c(O)c3)nc3occn23)n1)c1ccccc1`, 10.7% (inactive).
For `COc1cc(-c2csc(NC(=O)c3cc(-n4cnc(C)c4)cc(C(F)(F)F)c3)n2)cc(OC)c1OC`, the growth is 44.1% (inactive).
In the case of `COc1cc2c(c(OC)c1OC)CCC(c1cccc(C(=O)Nc3cccc(Br)c3)c1)O2` (stereo not given), the growth is 52.8% (inactive).
`Cc1nn(-c2ccccc2)c(Oc2ccccn2)c1-c1nc2ccccc2s1`: the growth was 91.4% (inactive).
Regarding `CSc1nnc(-c2cnn3c2NC(c2ccccc2)C3)n1-c1ccc(C(F)(F)F)cc1` (stereo not given), the growth was 40.3% (inactive).
On to `Cc1ccc(-c2cc(-c3ccc(Cl)cc3)nc(NC(=O)c3cccnc3)n2)cc1`, for which the growth was 76% (inactive).
As to `CC1=C(C(=O)OC(C)C)C(c2ccc3c(c2)OCO3)NC(=S)N1` (stereo not given), the growth is 85.2% (inactive).
Regarding `CCOC(=O)c1c2c(n3ccc(C)cc13)C(=O)c1ccccc1C2=O`, the growth was 92.6% (inactive).
Still for that read-out and setting: under `O=S(=O)(NCCNc1cc(-c2c(-c3cccc(O)c3)nc3sccn23)ccn1)c1ccc(C(F)(F)F)cc1` stands 40.1% (inactive); under `Cc1nc2ncnc(Cl)c2[nH]1`, 100% (inactive).
As for `N#Cc1nn(-c2cc(=O)[nH]c3ccc(Cl)cc23)c(N)c1C#N`, the growth is 81.9% (inactive).
Still for that read-out and setting: under `C#COc1cccc(Nc2ncnc3ncc(NC(=O)CCl)cc23)c1` stands 27.2% [6.25 µM] (inactive); under `COC(=O)[C@]1(C)CCC[C@]2(C)[C@H]3C[C@H]4C(C(C)C)=C[C@]3(CC[C@H]21)[C@H]1[C@@H]4[C@@H](OCCC#N)CC[C@@H]1OCCC#N`, 39.5% (inactive).

These data come from PubChem BioAssay (NCI).
